These results are taken from PubChem BioAssay (Tox21).

Assay [1] concerns the target Thyrotropin-releasing hormone receptor (Homo sapiens) (UniProt P34981). The assay is described as follows: qHTS assay to identify small molecule agonists of the thyrotropin-releasing hormone receptor (TRHR) signaling pathway (AID 1346891; calls by dose curve;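 also: HEK293 cells expressing TRHR with calcium dye readout; series mostly up to about 58 µM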). The essentials:
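In 1536-format, 1500 TRHR-Hek293 cells per well grew 18 h, took up calcium dye for 2 h at 37 °C, received compound, and were read kinetically; 15-point titrations, triplicates.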

The nature of assay [2]: Human pregnane X receptor (PXR) small molecule agonists, qHTS cell viability counter screen (AID 1346977). Also: nearly all actives have a fitted effect of over 50% in size. The method in brief:
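Readout is CellTiter-Fluor fluorescence from PXR-Luc HepG2 cells. Plated cells rested 5hr, then were treated with compounds for 24hr at 37C and 5% CO2, with reagent present during the last hour.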

The nature of assay [3]: Caspase-3/7 induction in HepG2 cells by small molecules, qHTS assay (AID 1346978). Also: nearly all actives have a fitted effect of over 15% in size. The method in brief:
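Caspase-3/7 induction was measured by Caspase-Glo 3/7 luminescence (30 min, room temperature) after a 17 hr compound exposure of wild-type HepG2 cells seeded at 2,000 per well and pre-incubated 5 hr.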

Assay [4] is described as follows: Caspase-3/7 induction in CHO-K1 cells by small molecules, qHTS cell viability counter screen (AID 1346979). Also: nearly all actives have a fitted effect of over 35% in size. The essentials: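 To flag cytotoxic compounds, treated CHO-K1 wild-type cells were given CellTiter-Fluor at 16hr and read fluorescently after 1hr at 37C; the caspase-3/7 luminescence was measured in these same wells.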
The nature of assay [5]: Caspase-3/7 induction in CHO-K1 cells by small molecules, qHTS assay (AID 1346980). Also: nearly all actives have a fitted effect of over 15% in size. The essentials: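 Luminescent Caspase-Glo 3/7 read (30min, room temperature) quantified apoptosis induction. Cells were wild-type CHO-K1, treated with compound for 17hr at 37 C and 5% CO2.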
Assay [6] can be described thus: Caspase-3/7 induction in HepG2 cells by small molecules, qHTS cell viability counter screen (AID 1346981). Also: series mostly up to about 92 µM; nearly all actives have a fitted effect of over 30% in size. The essentials:
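Wild-type HepG2 cells, 2,000/well, settled 5 hr at 37 C, 5% CO2 before compound addition. Viability read by CellTiter-Fluor fluorescence, reagent added after 16 hr compound exposure, then 1 hr at 37C, in the same wells as the caspase read.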

Assay [7] deals with Nuclear receptor subfamily 1 group I member 2 (Homo sapiens) (UniProt O75469). As to the kind of experiment: Human pregnane X receptor (PXR) small molecule agonists, qHTS assay (AID 1346982). Also: nearly all actives have a fitted effect of over 35% in size. Also: potency is read from the fitted curve at half-maximal effect. The essentials: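 PXR-Luc HepG2 reporter cells (CYP3A4-driven luciferase) in 5% charcoal-stripped FBS medium, plated 5 h before compound addition, then treated 24 h at 37C. Luciferase read by ONE-Glo luminescence after 30 min at room temperature.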

Assay [8] addresses Cytochrome P450 2D6 (Homo sapiens) (UniProt P10635). As to the kind of experiment: Cytochrome P450 Family 2 Subfamily D Member 6 (CYP2D6) small molecule antagonists: luciferase reporter qHTS assay (AID 1671196). Also: nearly all actives have a fitted effect of over 50% in size. Also: potency is read from the fitted curve at half-maximal effect. The essentials:
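Cell-free P450-Glo system: CYP2D6 with proluciferin substrate was pre-incubated with compound for 10 min, then reacted with NADPH regeneration for 1 h at room temperature. Luciferin product was detected after 20 min, and data were reported as relative luminescence units.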

Assay [9] has as its target Cytochrome P450 2C19 (Homo sapiens) (UniProt P33261). The assay is described as follows: Cytochrome P450 Family 2 Subfamily C Member 19 (CYP2C19) small molecule antagonists: luciferase reporter qHTS assay (AID 1671197). Also: nearly all actives have a fitted effect of over 65% in size. Also: potency is read from the fitted curve at half-maximal effect. The method in brief:
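Inhibition of CYP2C19 was scored from loss of luminescence in a P450-Glo proluciferin substrate assay, NADPH-started and run 1 h at 37C, with ketoconazole as positive control.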

Assay [10] deals with Cytochrome P450 2C9 (Homo sapiens) (UniProt P11712). The assay is described as follows: Cytochrome P450 Family 2 Subfamily C Member 9 (CYP2C9) small molecule antagonists: luciferase reporter qHTS assay (AID 1671198). Also: nearly all actives have a fitted effect of over 50% in size. Also: potency is read from the fitted curve at half-maximal effect. The method in brief: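 Enzyme-substrate mix preincubated with compound 10 min at room temperature; reaction started with NADPH regeneration solution, 1 h 37C. Luminescent luciferin product read after 20 min detection reagent.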

The target in assay [11] is Cytochrome P450 1A2 (Homo sapiens) (UniProt P05177). As to the kind of experiment: Cytochrome P450 Family 1 Subfamily A Member 2 (CYP1A2) small molecule antagonists: luciferase reporter qHTS assay (AID 1671199). Also: nearly all actives have a fitted effect of over 50% in size. Also: potency is read from the fitted curve at half-maximal effect. The method in brief: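 P450-Glo CYP1A2 enzyme–proluciferin substrate mix with compound 10 min at room temperature, then NADPH regeneration 1 h at room temperature. Luciferin detection reagent added, luminescence read after 20 min; furafylline positive control.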

Assay [12] concerns the target Voltage-gated inwardly rectifying potassium channel KCNH2 (Homo sapiens) (UniProt Q12809). The assay is described as follows: Human Ether-a-go-go-Related Gene (hERG) channel small molecule antagonists: fluorescence cell-based qHTS assay (AID 1671200). The method in brief:
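Measured: Tl+ flux via fluorescence (480/540 nm) in hERG-expressing U2OS cells after 1 h dye loading at room temperature.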

Assay [13] deals with Cytochrome P450 3A4 (Homo sapiens) (UniProt P08684). The assay is described as follows: Cytochrome P450 Family 3 Subfamily A Member 4 (CYP3A4) small molecule antagonists: luciferase reporter qHTS assay (AID 1671201). The method in brief:
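Setup: enzyme-substrate mix, compound pin transfer, 10 min RT. Reaction: NADPH regeneration solution, 1 h RT. Readout: detection reagent stops turnover, luminescence measured after 20 min, expressed in relative luminescence units.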

Assay [14] deals with Nuclear receptor subfamily 1 group I member 2 (Rattus norvegicus) (UniProt Q9R1A7). As to the kind of experiment: Rat pregnane X receptor (rPXR) activation by small molecules, qHTS assay (AID 1346983). Also: nearly all actives have a fitted effect of over 20% in size. To be noted: rPXR luciferase reporter cells, One-Glo luminescence, 24 h; max activation: hits give high values. The essentials:
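Luminescent readout (One-Glo luciferase, 30 min room temperature) followed 24 hr compound treatment at 37 C of rPXR cells plated 2,000 per well and preincubated 5hr; qHTS format with compounds delivered in DMSO.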

Assay [15] has as its target Nuclear receptor subfamily 1 group I member 2 (Homo sapiens) (UniProt O75469). The assay is described as follows: CYP3A4 induction through human pregnane X receptor (PXR) by small molecules, qHTS assay (AID 1346984). Also: nearly all actives have a fitted effect of over 40% in size. The essentials:
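DPX-2 HepG2 cells carrying a PXR response element and CYP3A4-promoter luciferase construct, treated with compounds 24 hr at 37C. Then P450-Glo CYP3A4 Luciferin-IPA substrate (3uM final) for 3 hr at 37C, One-Glo added, luminescence read.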

Assay [16] has the same target. As to the kind of experiment: Human pregnane X receptor (PXR) activation by small molecules, qHTS assay (AID 1346985). Also: nearly all actives have a fitted effect of over 40% in size. The essentials:
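DPX-2 cells (HepG2 co-transfected with a PXR response element and a CYP3A4-promoter luciferase construct) were seeded at 2,000 per well, rested 5 hr at 37C, then exposed to DMSO-dissolved compounds for 24 hr. Activation was read as luciferase luminescence.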

Unmarked numbers belong to inactive results. Inconclusive results are not listed. Calls of active or inactive are those of the source. Unless noted, calls follow the shape of the dose curve; as a rule, active = well fitted curve in the direction sought with a large enough effect in the repeat runs; inconclusive = weak or mixed curves; inactive = no such curve, though single readings can be large; an effect the other way counts as inactive or inconclusive.
% is scaled to controls: 0 for no effect and ±100 for the full control effect.

Sequence of Nuclear receptor subfamily 1 group I member 2 (Homo sapiens) (O75469 whole entry, looked up): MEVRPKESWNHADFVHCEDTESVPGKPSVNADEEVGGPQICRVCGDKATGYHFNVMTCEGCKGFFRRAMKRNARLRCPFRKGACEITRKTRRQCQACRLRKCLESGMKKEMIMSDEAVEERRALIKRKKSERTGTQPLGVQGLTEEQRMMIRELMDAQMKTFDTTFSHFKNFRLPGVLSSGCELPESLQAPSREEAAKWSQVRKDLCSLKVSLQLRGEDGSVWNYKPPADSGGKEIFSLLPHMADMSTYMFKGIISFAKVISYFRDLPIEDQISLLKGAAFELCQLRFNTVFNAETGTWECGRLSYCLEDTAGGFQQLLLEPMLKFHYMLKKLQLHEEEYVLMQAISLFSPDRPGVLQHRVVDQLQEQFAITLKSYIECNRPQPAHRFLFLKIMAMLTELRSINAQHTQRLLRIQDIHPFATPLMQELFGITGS
Sequence of Cytochrome P450 3A4 (Homo sapiens) (P08684 whole entry, looked up): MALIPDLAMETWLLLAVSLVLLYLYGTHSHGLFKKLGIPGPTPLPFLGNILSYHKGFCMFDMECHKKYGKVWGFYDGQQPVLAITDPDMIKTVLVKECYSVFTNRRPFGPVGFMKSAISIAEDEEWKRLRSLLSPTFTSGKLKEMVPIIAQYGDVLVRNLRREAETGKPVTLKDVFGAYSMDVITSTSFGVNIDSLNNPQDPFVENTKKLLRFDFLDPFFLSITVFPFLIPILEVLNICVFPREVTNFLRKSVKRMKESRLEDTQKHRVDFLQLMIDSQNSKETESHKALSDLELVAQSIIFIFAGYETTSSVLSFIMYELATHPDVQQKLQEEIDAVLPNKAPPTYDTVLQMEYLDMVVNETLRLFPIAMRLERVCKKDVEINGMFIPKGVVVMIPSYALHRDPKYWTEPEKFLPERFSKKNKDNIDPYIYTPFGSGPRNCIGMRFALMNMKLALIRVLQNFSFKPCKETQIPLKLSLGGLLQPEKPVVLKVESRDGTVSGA
Sequence of Cytochrome P450 2C9 (Homo sapiens) (P11712 whole entry, looked up): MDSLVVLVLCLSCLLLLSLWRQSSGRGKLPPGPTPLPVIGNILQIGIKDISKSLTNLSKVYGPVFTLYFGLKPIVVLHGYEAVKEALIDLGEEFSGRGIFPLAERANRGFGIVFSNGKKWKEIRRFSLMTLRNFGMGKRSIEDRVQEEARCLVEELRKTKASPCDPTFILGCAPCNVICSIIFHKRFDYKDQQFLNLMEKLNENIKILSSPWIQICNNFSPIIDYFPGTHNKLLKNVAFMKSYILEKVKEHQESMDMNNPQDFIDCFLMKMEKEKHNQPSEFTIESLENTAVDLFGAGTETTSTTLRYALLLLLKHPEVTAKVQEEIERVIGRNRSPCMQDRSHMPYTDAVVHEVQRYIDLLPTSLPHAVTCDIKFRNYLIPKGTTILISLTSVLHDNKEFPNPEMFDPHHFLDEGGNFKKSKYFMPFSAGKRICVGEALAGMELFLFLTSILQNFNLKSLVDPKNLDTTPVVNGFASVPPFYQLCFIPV
Sequence of Cytochrome P450 1A2 (Homo sapiens) (P05177 whole entry, looked up): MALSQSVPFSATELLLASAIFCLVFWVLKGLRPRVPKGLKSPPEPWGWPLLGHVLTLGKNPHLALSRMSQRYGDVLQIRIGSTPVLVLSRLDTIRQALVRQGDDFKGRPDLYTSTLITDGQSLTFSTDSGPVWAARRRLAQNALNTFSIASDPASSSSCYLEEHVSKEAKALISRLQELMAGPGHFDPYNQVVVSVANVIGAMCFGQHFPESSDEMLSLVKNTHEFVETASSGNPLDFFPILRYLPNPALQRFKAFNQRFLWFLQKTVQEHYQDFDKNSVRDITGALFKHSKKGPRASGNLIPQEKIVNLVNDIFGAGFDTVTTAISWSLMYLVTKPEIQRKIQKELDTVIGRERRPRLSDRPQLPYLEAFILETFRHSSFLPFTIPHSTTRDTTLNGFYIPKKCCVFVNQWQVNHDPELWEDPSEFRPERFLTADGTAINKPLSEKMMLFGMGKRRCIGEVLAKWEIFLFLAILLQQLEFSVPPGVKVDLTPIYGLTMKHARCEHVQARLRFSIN
Sequence of Voltage-gated inwardly rectifying potassium channel KCNH2 (Homo sapiens) (Q12809 whole entry, looked up): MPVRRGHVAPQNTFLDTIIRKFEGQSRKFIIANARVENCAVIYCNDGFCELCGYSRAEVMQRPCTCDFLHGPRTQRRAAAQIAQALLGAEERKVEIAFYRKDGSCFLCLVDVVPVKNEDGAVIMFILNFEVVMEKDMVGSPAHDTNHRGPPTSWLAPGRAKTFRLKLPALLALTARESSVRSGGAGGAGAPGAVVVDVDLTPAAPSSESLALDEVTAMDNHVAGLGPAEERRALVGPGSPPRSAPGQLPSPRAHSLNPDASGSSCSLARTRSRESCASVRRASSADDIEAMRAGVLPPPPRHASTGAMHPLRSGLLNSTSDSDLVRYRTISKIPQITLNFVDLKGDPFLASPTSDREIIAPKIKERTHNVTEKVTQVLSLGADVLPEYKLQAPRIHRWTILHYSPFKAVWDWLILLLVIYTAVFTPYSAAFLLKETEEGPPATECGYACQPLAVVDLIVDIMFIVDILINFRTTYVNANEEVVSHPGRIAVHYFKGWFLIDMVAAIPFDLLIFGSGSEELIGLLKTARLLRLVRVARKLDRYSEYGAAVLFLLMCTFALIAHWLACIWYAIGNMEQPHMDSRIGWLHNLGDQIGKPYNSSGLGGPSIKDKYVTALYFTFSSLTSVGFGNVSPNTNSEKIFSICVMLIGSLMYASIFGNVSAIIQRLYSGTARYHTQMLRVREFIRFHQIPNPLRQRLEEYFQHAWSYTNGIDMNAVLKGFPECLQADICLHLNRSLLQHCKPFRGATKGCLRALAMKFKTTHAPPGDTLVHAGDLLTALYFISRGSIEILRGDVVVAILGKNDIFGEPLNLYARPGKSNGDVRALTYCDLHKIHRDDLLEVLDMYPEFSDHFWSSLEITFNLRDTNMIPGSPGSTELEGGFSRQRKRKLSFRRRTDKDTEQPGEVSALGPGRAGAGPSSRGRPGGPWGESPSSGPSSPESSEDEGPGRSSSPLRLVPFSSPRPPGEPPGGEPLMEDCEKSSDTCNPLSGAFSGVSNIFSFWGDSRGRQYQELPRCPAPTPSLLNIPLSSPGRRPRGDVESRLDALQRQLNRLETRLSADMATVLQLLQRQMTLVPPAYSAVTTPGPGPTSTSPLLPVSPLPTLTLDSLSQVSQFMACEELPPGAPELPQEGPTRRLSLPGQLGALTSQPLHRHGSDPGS
Sequence of Cytochrome P450 2D6 (Homo sapiens) (P10635 whole entry, looked up): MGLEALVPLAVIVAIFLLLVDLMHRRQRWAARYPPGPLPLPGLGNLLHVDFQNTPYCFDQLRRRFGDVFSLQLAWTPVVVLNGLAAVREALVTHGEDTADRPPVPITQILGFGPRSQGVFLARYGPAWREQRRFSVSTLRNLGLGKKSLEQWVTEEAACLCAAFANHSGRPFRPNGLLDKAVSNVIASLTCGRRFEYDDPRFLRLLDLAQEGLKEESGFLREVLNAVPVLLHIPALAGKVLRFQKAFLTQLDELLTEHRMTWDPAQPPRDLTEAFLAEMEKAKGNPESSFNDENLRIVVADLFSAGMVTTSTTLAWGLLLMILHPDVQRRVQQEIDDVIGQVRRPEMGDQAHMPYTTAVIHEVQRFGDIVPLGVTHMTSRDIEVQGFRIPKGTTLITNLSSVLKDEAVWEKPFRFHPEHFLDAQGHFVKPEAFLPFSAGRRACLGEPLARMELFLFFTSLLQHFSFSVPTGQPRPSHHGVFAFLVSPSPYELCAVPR
Sequence of Thyrotropin-releasing hormone receptor (Homo sapiens) (P34981 whole entry, looked up): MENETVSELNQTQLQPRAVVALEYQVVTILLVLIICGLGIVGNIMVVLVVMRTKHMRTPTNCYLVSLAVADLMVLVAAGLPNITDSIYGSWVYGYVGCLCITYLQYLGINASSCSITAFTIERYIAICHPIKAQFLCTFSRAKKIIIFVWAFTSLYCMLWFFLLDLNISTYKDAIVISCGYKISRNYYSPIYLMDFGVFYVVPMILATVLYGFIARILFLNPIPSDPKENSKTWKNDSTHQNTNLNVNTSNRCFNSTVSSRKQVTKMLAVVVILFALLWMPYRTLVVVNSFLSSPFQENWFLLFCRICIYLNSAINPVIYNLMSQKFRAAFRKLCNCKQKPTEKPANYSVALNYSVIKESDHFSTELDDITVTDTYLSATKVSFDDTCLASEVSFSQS
Sequence of Cytochrome P450 2C19 (Homo sapiens) (P33261 whole entry, looked up): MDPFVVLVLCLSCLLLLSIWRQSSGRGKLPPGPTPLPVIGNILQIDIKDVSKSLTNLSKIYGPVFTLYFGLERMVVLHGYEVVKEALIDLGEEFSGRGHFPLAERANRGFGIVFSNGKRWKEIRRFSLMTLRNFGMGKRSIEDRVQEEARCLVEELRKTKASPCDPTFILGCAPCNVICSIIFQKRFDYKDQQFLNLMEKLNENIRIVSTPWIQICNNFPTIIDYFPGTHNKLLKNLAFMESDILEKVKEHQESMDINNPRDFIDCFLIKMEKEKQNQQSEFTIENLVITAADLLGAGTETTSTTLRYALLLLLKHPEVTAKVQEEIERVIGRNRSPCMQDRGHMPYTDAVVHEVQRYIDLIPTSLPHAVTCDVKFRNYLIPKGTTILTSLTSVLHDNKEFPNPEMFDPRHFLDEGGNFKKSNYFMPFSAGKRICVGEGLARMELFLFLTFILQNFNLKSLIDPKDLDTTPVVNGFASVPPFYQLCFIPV
Sequence of Nuclear receptor subfamily 1 group I member 2 (Rattus norvegicus) (Q9R1A7 whole entry, looked up): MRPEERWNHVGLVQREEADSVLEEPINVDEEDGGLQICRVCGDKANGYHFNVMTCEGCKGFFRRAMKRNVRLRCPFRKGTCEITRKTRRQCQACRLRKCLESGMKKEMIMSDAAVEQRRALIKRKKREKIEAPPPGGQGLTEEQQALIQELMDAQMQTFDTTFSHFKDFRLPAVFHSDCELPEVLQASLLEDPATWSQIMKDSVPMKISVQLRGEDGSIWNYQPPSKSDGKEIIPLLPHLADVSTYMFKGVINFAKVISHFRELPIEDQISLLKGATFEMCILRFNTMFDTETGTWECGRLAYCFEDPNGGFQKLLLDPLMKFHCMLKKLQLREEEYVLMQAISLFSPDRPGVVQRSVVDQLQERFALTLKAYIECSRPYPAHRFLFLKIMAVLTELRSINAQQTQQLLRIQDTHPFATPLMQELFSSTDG

`NC(=O)c1ccccc1`: in assay [1], the call was inactive. In addition, the Potency entry in [2], in [3], in assay [4], in assay [5], in assay [6] and in [7] was “inactive” in each case. The Potency result in [8], in assay [9], in assay [10], in assay [11], in assay [12] and in assay [13] was “inactive” in each case.
On to `C=CCCC`, for which the call in assay [1] was inactive. Besides, the Potency entry in assay [2], in assay [3], in assay [4], in [5], in [6] and in [7] was “inactive” throughout. Besides, the Potency result in [8], in assay [9], in [10], in [11], in assay [12] and in assay [13] was “inactive” throughout.
`CC(=O)c1ccc(Cl)c(Cl)c1Cl`: the outcome in assay [1] was inactive. Moreover, the Potency result in assay [2], in [3], in [4], in assay [5], in assay [6] and in assay [7] was “inactive” each time. Moreover, the Potency result in [8], in assay [10], in assay [12] and in assay [13] was “inactive” throughout. The values for the Potency in [9] and in assay [11] were 70.9 µM (active) and 11.2 µM (active), respectively.
Regarding `O=C(Nc1ccc2c(c1)Cc1ccccc1-2)C(F)(F)F`, the outcome in [1] was inactive. For the same molecule, the Potency entry in assay [2], in [3], in [4], in assay [5], in assay [6] and in [8] was “inactive” throughout. Besides, in assay [13], the Potency result was “inactive”. Also, the Potency is 34.4 µM (active) in [7], 17.8 µM (active) in [9], 5.03 µM (active) in assay [10] and 3.56 µM (active) in assay [11].
With `CC(O)CN` (stereo not given), in assay [1], the molecule was called inactive. The Potency entry in [2], in assay [3], in [4], in assay [5], in assay [6] and in [7] was “inactive” each time. The Potency entry in assay [8], in [9], in assay [10], in assay [11], in assay [12] and in [13] was “inactive” each time.
Turning to `C1CCN(CN2CCCCC2)CC1`, in [1], the call was inactive. The Potency entry in assay [2], in [3], in assay [4], in [5], in [6] and in assay [7] was “inactive” throughout. The Potency entry in assay [9], in assay [10], in assay [11], in assay [12] and in assay [13] was “inactive” throughout. Besides, the Potency in assay [8] is 7.1 µM (active).
On to `COc1cc(C)c(Cc2cnc(N)nc2N)cc1OC`, for which the molecule was called inactive in assay [1]. Moreover, the Potency entry in [2], in [3], in assay [4], in [5], in assay [6] and in assay [7] was “inactive” throughout. Further, the Potency result in assay [15], in assay [16], in assay [8], in assay [9], in assay [10] and in assay [11] was “inactive” in each case. Also, the Potency result in [13] was “inactive”. In addition, in [14], the max activation was -0.291%.
Regarding `Cc1c(Cl)cccc1[N+](=O)[O-]`, the molecule was called inactive in [1]. For the same molecule, the Potency result in assay [2], in [3], in assay [4], in assay [5], in assay [6] and in [7] was “inactive” each time. The Potency result in assay [8], in [9], in [10], in assay [11], in assay [12] and in assay [13] was “inactive” in each case.
